From PubChem
Sampled rows, rich in hits. Any-hit rate of the full collection: about 18%.
DT40 TDP1 CPT – growth inhibition of DT40 Tdp1-/-;hTDP1 cells with camptothecin (screen for TDP1 inhibitors); chicken DT40 Tdp1-/-;hTDP1 cells + 20 nM CPT, ATP luminescence, 48 h; Potency, µM (highest dose often 46.2 µM), actives largely listed as inhibitors; 420,000 compounds, 12% hits; note: nearly all actives have a fitted effect of over 55% in size
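Cell growth measured by CellTiter-Glo luminescence after a minimum 48 h, 37 C compound exposure with 20 nM CPT in Tdp1-knockout DT40 cells stably expressing hTDP1, seeded 400/well; qHTS titration format.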
RORg inh – ROR gamma (mouse) transcription inhibition | Drosophila S2 Gal4-RORgamma UAS-luciferase reporter, 20 h | 310,000 compounds, 5.4% hits | AID 2551 | Potency, µM (titrated, usually from 53.6 µM), actives largely listed as inhibitors; note: nearly all actives have a fitted effect of over 60% in size
Target sequence (P51450 whole entry, looked up, the tested form may be a part): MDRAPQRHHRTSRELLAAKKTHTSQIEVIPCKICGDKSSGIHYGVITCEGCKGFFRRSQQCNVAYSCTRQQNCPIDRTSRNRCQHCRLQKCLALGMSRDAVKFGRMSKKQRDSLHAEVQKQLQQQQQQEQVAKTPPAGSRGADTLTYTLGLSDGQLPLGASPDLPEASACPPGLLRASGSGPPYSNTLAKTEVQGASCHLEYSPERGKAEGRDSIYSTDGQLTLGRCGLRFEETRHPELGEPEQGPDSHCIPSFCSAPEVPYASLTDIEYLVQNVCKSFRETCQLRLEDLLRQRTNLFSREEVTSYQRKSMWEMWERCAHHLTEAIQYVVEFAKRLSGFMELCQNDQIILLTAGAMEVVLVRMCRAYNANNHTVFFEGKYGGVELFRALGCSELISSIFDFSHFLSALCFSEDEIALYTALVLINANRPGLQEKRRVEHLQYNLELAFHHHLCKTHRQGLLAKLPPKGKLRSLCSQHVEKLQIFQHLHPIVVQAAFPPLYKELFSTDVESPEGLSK
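Drosophila S2 cells stably expressing Gal4-DBD/mouse RORγ fusion under metallothionein promoter plus UAS-luciferase; compound 1 h, then 700 uM CuSO4 induction for 20 h at ambient temperature; inhibition read as reduced luminescence.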
IL1B secr inh – inflammasome signaling inhibition, IL-1 beta readout; THP-1 LPS/ATP IL-1B secretion, AlphaLISA, 16 h; hits give low values; activity change, % at 57.5 µM; 360,000 compounds, 4.7% hits; in the data active = activity change below about -50%; inconclusive = mostly about -30% to -49%
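THP-1 cells pretreated 1 hr with compounds (up to 57.5 uM final), then stimulated with LPS (250 ng/mL final) plus ATP (1.25 mM final); secreted IL-1B measured by AlphaLISA after 16 hr, decreased signal indicating inhibition.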
LDHA inh – blocks human lactate dehydrogenase A; purified LDHA, NADH/diaphorase-resazurin fluorescence; hits give low values; activity change, % (values are at about 110 or 230 µM); 480,000 compounds, 0.15% hits; AID 1347041; in the data active = activity change below about -30%; inconclusive = mostly about -25% to -30%
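Human LDH5 (2 nM) was incubated with 0.06 mM NADH and 0.2 mM pyruvate for 5 min at room temperature in Tris pH 7.4. Remaining NADH was coupled through diaphorase/resazurin, and resorufin fluorescence was read at 0 and 20 min.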
TDP1 cell noCPT – qHTS for Inhibitors of human tyrosyl-DNA phosphodiesterase 1 (TDP1): qHTS in cells in absence of CPT; DT40 Tdp1-/- hTDP1 cells, no CPT, ATP luminescence, 48 h; 420,000 compounds, 15% hits; Potency, µM (top dose mostly 46.2 µM), hits mostly inhibitors; AID 686978, 2013; note: nearly all actives have a fitted effect of over 55% in size
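Chicken DT40 Tdp1-/- cells complemented with human TDP1, screened without camptothecin (DMSO vehicle only), 400 cells/well. Compounds pin-transferred, cells incubated at 37 °C for at least 48 hr. Growth read as ATP-dependent luminescence (CellTiter-Glo, 30 min at RT).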
Gal4-VP16 FLuc – Gal4-VP16 reporter inhibition counter-screen; Potency, µM (doses to about 53.6 µM), most hits filed as inhibitors; Drosophila S2 Gal4-VP16 UAS-luciferase, luminescence, 20 h; 310,000 compounds, 3.5% hits;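 note: Gal4-VP16 expression switched on by copper sulfate through the metallothionein promoter; nearly all actives have a fitted effect of over 50% in size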
Large screens that a line does not name were inactive. Unless noted, calls come from the whole dose curve; as a rule, active = well fitted curve in the direction sought with a large enough effect; inconclusive = small, poorly fitted or top-dose-only effect, or another doubt; inactive = no such curve, though single readings can be large; an effect the other way counts as inactive or inconclusive.

CCCOc1ccc(-c2cn3ccccc3n2)cc1	DT40 TDP1 CPT inconclusive, RORg inh 4.47µM, TDP1 cell noCPT inconclusive, Gal4-VP16 FLuc inconclusive
COc1cc(C=O)ccc1Oc1nc(Nc2ccc(F)cc2F)nc(N2CCOCC2)n1	DT40 TDP1 CPT inconclusive, IL1B secr inh -56.3, TDP1 cell noCPT inconclusive
O=C(C1CCCCC1)N1C[C@@H](O)[C@H](n2cc(-c3ccc(F)cc3)nn2)C[C@@H]1c1ccccc1	DT40 TDP1 CPT inconclusive, TDP1 cell noCPT 15µM (no result: RORg inh, Gal4-VP16 FLuc)
COc1cccc(CCNc2ncnc3sc(C(=O)N4CCN(C)CC4)c(C)c23)c1	none (no result: RORg inh, IL1B secr inh, LDHA inh, Gal4-VP16 FLuc)
CCOC(=O)c1c(NC(C)=O)sc2c(OC)c(Br)ccc12	none
CSCCOc1ccc(-c2ccccc2)cc1	none (no result: DT40 TDP1 CPT, RORg inh, IL1B secr inh, TDP1 cell noCPT, Gal4-VP16 FLuc)
COc1ccccc1/C=N\NC(=O)c1c(C)nc2ccc(Cl)cn12	RORg inh inconclusive, Gal4-VP16 FLuc inconclusive
COc1ccc(N2CCN(C(=O)CN3CCN(C(c4ccccc4)c4ccccc4)CC3)CC2)cc1	DT40 TDP1 CPT inconclusive, TDP1 cell noCPT 23.1µM
CCC(C(=O)Nc1nc(C)c(C)s1)c1ccccc1 (stereo not drawn)	DT40 TDP1 CPT inconclusive, RORg inh inconclusive, TDP1 cell noCPT inconclusive, Gal4-VP16 FLuc inconclusive
N#Cc1cccc(C(=O)NC2CCSc3ccccc32)c1 (stereo not drawn)	none (no result: DT40 TDP1 CPT, RORg inh, IL1B secr inh, TDP1 cell noCPT, Gal4-VP16 FLuc)
CC1CN(c2ncnc3c2c(-c2ccccc2)cn3-c2ccc(F)cc2)CC(C)O1 (stereo not drawn)	DT40 TDP1 CPT 16µM, IL1B secr inh inconclusive, TDP1 cell noCPT 9.2µM
Cc1noc(/C=C/N(C)C)c1S(=O)(=O)N1CCCC(C(=O)NC2CCCCC2C)C1 (stereo not drawn)	DT40 TDP1 CPT inconclusive, TDP1 cell noCPT 20.6µM
Cc1cc(I)c(-c2c(I)cc(C)c(N)c2C)c(C)c1N	none (no result: DT40 TDP1 CPT, RORg inh, IL1B secr inh, TDP1 cell noCPT, Gal4-VP16 FLuc)
CCOC(=O)c1cnc(SCC(=O)Nc2ccc(N3CCOCC3)c(Cl)c2)nc1N	DT40 TDP1 CPT inconclusive, TDP1 cell noCPT 13µM
CCC1CCCCN1C(=O)Cn1c(-c2ccccc2)nc(C)cc1=O (stereo not drawn)	LDHA inh -33 (no result: DT40 TDP1 CPT, RORg inh, IL1B secr inh, TDP1 cell noCPT, Gal4-VP16 FLuc)
O=C(OCCN1CCOCC1)c1ccc(OCCN2CCOCC2)cc1	none
COc1ccccc1-c1cc(Nc2ccn[nH]2)ncn1	DT40 TDP1 CPT inconclusive, TDP1 cell noCPT inconclusive (no result: IL1B secr inh, LDHA inh)
CC(C)C(CNC(=O)CCc1ncc(-c2ccc(F)cc2)o1)N(C)C (stereo not drawn)	none (no result: DT40 TDP1 CPT, RORg inh, IL1B secr inh, TDP1 cell noCPT, Gal4-VP16 FLuc)
COCCCn1c(C)cc(C(=O)COc2ccc3ccc(=O)oc3c2)c1C	none (no result: DT40 TDP1 CPT, RORg inh, IL1B secr inh, TDP1 cell noCPT, Gal4-VP16 FLuc)
Cc1ncsc1C(=O)N(Cc1cccs1)C1CC1	none (no result: DT40 TDP1 CPT, RORg inh, IL1B secr inh, TDP1 cell noCPT, Gal4-VP16 FLuc)
C=C1NN(Cc2ccccc2)C(=O)N1c1ccc(OCc2ccccc2)cc1	DT40 TDP1 CPT 11µM, TDP1 cell noCPT 11µM (no result: RORg inh, IL1B secr inh, Gal4-VP16 FLuc)
O=C1C(=NO)C(c2ccccc2)Oc2ccccc21 (stereo not drawn)	IL1B secr inh -90 (no result: RORg inh, Gal4-VP16 FLuc)
CC(=O)Cn1ncc(Br)c(Br)c1=O	DT40 TDP1 CPT 5.8µM, RORg inh 11µM, IL1B secr inh -96, TDP1 cell noCPT 5.2µM
Cc1ccc(C(=O)CC2(O)C(=O)N(Cc3ccccc3)c3ccccc32)c(C)c1 (stereo not drawn)	DT40 TDP1 CPT 23.1µM, TDP1 cell noCPT inconclusive (no result: RORg inh, IL1B secr inh, Gal4-VP16 FLuc)
